The values that follow come from PubChem BioAssay (EPA / NIEHS).

Results filed as inconclusive are left out. Active and inactive are the calls of the source. How the source made its calls, unless noted: active means hit-call score of the fitted dose curve at least 0.9, where 1 is the maximum; inactive means score below 0.9.

Read-out in assay [1]: Pyruvate Dehydrogenase Kinase 4 (PDK4), PDK4 (gene 5166)
Briefly: LTEA_HepaRG_PDK4: Life Technologies and Expression Analysis (LTEA) Assay for Pyruvate Dehydrogenase Kinase 4 (PDK4) using HepaRG (AID 2283525). The following applies: mRNA level, 48 h; actives raise or lower the signal. The procedure, abridged: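 In this multiplexed human HepaRG expression assay, cells are treated 48 h with test chemicals across an eight-point range starting at 100 uM. PDK4 mRNA changes, normalized to ACTB/GAPDH/POLR2A, are fitted in both directions relative to vehicle.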

Read-out in assay [2]: NAD(P)H dehydrogenase [quinone] 1 (NQO1), NQO1 (gene 1728)
Briefly: LTEA_HepaRG_NQO1: Life Technologies and Expression Analysis (LTEA) Assay for NAD(P)H dehydrogenase [quinone] 1 (NQO1) using HepaRG (AID 2283526). The note with it: mRNA level, 48 h; actives raise or lower the signal. The gist of the method:
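Human HepaRG hepatic cells received chemicals for 48 h in serum-free induction medium with 0.5% DMSO, up to 100 uM. Expression was assessed by TaqMan qRT-PCR against housekeeping controls and fitted bidirectionally against DMSO.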

Read-out in assay [3]: Nuclear factor erythroid 2-related factor 2 (Homo sapiens) (UniProt Q16236)
Briefly: LTEA_HepaRG_NFE2L2: Life Technologies and Expression Analysis (LTEA) Assay for Nuclear factor erythroid 2-related factor 2 (NFE2L2) Transcription Factor using HepaRG (AID 2283527).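 Further: TaqMan qRT-PCR transcript level normalised to ACTB GAPDH and POLR2A housekeeping genes.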 The note with it: mRNA level, 48 h; actives raise or lower the signal. The gist of the method: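 Transcript level of NFE2L2 is the read-out, measured by microfluidic TaqMan qRT-PCR and normalized to three housekeeping genes. Human HepaRG cultures received test chemical for 48 h at up to 100 uM in half-log steps. Gain or loss of signal is fitted relative to 0.5% DMSO.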

Read-out in assay [4]: Signal transducer and activator of transcription 3 (Homo sapiens) (UniProt P40763)
Briefly: LTEA_HepaRG_STAT3: Life Technologies and Expression Analysis (LTEA) Assay for Signal transducer and activator of transcription (STAT3) using HepaRG (AID 2283529). The note with it: mRNA level, 48 h; actives raise or lower the signal. The procedure, abridged: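 Read-out is STAT3 mRNA level by qRT-PCR, normalized to three housekeeping genes, in human HepaRG liver cells treated for 48 h. Concentrations ran from 100 uM downward in half-log steps; curves were fitted for gain or loss relative to 0.5% DMSO.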

Read-out in assay [5]: solute carrier (SLCO1B1), SLCO1B1 (gene 10599)
Briefly: LTEA_HepaRG_SLCO1B1: Life Technologies and Expression Analysis (LTEA) Assay for solute carrier (SLCO1B1) using HepaRG (AID 2283530). The note with it: mRNA level, 48 h; actives raise or lower the signal. The gist of the method:
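Differentiated human HepaRG cells were exposed for 48 h in serum-free induction medium to eight half-log concentrations, top 100 uM, in 0.5% DMSO. SLCO1B1 mRNA was measured by qRT-PCR, normalized to ACTB, GAPDH and POLR2A, and fitted bidirectionally against DMSO.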

Read-out in assay [6]: sulfotransferase 2A1 (SULT2A1), SULT2A1 (gene 6822)
Briefly: LTEA_HepaRG_SULT2A1: Life Technologies and Expression Analysis (LTEA) Assay for sulfotransferase 2A1 (SULT2A1) using HepaRG (AID 2283531). The following applies: mRNA level, 48 h; actives raise or lower the signal. The procedure, abridged: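 HepaRG human liver cells, 48 h exposure in serum-free induction medium to 8 half-log concentrations topping at 100 µM (0.5% DMSO), duplicate wells. SULT2A1 mRNA measured by TaqMan qRT-PCR, normalized to ACTB/GAPDH/POLR2A; bidirectional fit against DMSO.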

Read-out in assay [7]: Transforming Growth Factor (TGFA), TGFA (gene 7039)
Briefly: LTEA_HepaRG_TGFA: Life Technologies and Expression Analysis (LTEA) Assay for Transforming Growth Factor (TGFA) using HepaRG (AID 2283532). The note with it: mRNA level, 48 h; actives raise or lower the signal. The gist of the method: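 HepaRG (human liver line), 48 h exposure, 8 conc. half-log down from 100 uM, 0.5% DMSO vehicle, duplicates; serum-free induction medium. TGFA mRNA by TaqMan qRT-PCR, ACTB/GAPDH/POLR2A normalization; gain/loss fit vs DMSO.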

Read-out in assay [8]: Transforming Growth Factor (TGFB1), TGFB1 (gene 7040)
Briefly: LTEA_HepaRG_TGFB1: Life Technologies and Expression Analysis (LTEA) Assay for Transforming Growth Factor (TGFB1) Transporter using HepaRG (AID 2283533). The following applies: mRNA level, 48 h; actives raise or lower the signal. The gist of the method: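 Differentiated HepaRG cells exposed 48 hr in serum-free induction medium to eight half-log concentrations up to 100 uM (0.5% DMSO), duplicate; TGFB1 mRNA by TaqMan qRT-PCR normalised to ACTB, GAPDH, POLR2A; bidirectional fit against DMSO.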

Read-out in a further assay: TIMP1, TIMP1 (gene 7076)
Briefly: LTEA_HepaRG_TIMP1: Life Technologies and Expression Analysis (LTEA) Assay for TIMP1 using HepaRG (AID 2283534). The note with it: mRNA level, 48 h; actives raise or lower the signal. The gist of the method: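 Differentiated HepaRG cells exposed 48 h in serum-free induction medium, duplicates, eight half-log concentrations from 100 uM in 0.5% DMSO. TIMP1 mRNA by qRT-PCR normalized to ACTB, GAPDH, POLR2A; bidirectional fitting against DMSO.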

Read-out in assay [9]: Tumor necrosis factor receptor 1 (TNFRSF1A), TNFRSF1A (gene 7132)
Briefly: LTEA_HepaRG_TNFRSF1A: Life Technologies and Expression Analysis (LTEA) Assay for Tumor necrosis factor receptor 1 (TNFRSF1A) using HepaRG (AID 2283535). The following applies: mRNA level, 48 h; actives raise or lower the signal. The gist of the method: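 Differentiated HepaRG cells in serum-free induction medium, exposed 48 h in duplicate to 8 half-log concentrations up to 100 uM in 0.5% DMSO. TNFRSF1A mRNA by Fluidigm TaqMan qRT-PCR, normalized to ACTB, GAPDH, POLR2A; bidirectional fit.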

Read-out in assay [10]: Thyroid Hormone Responsive (THRSP), THRSP (gene 7069)
Briefly: LTEA_HepaRG_THRSP: Life Technologies and Expression Analysis (LTEA) Assay for Thyroid Hormone Responsive (THRSP) using HepaRG (AID 2283536). The note with it: mRNA level, 48 h; actives raise or lower the signal. The procedure, abridged:
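mRNA induction or loss relative to 0.5% DMSO vehicle was fitted bidirectionally across an eight-point curve whose highest exposure was 100 uM. Human HepaRG liver cells received chemicals in duplicate over 48 h before RNA extraction.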

Read-out in assay [11]: Cellular tumor antigen p53 (Homo sapiens) (UniProt P04637)
Briefly: LTEA_HepaRG_TP53: Life Technologies and Expression Analysis (LTEA) Assay for Tumor Protein P53 (TP53) using HepaRG (AID 2283537). The note with it: mRNA level, 48 h; actives raise or lower the signal. The gist of the method: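 Differentiated HepaRG cells in serum-free induction medium exposed 48 h in duplicate to 8 half-log concentrations, top 100 uM, 0.5% DMSO. TP53 mRNA by TaqMan qRT-PCR (Fluidigm), normalized to ACTB, GAPDH, POLR2A; fitted bidirectionally versus DMSO.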

Read-out in assay [12]: UDP glucuronosyltransferase (UGT1A1), UGT1A1 (gene 54658)
Briefly: LTEA_HepaRG_UGT1A1: Life Technologies and Expression Analysis (LTEA) Assay for UDP glucuronosyltransferase (UGT1A1) using HepaRG (AID 2283538). The following applies: mRNA level, 48 h; actives raise or lower the signal. The procedure, abridged: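 Human liver HepaRG cultures receive test chemical for 48 h, up to 100 uM in 0.5% DMSO, with phenobarbital induction controls. UGT1A1 mRNA is measured by qRT-PCR and normalized to ACTB, GAPDH and POLR2A.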

Read-out in assay [13]: UDP glucuronosyltransferase (UGT1A6), UGT1A6 (gene 54578)
Briefly: LTEA_HepaRG_UGT1A6: Life Technologies and Expression Analysis (LTEA) Assay for UDP glucuronosyltransferase (UGT1A6) using HepaRG (AID 2283539). The note with it: mRNA level, 48 h; actives raise or lower the signal. The gist of the method: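 Differentiated HepaRG cells, ~100,000/well, were exposed for 48 h in serum-free induction medium with 0.5% DMSO to 8-point half-log series topping at 100 uM, in duplicate. mRNA measured by Fluidigm TaqMan qRT-PCR, normalized to ACTB, GAPDH and POLR2A.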

Read-out in assay [14]: X-box binding protein 1 (XBP1), XBP1 (gene 7494)
Briefly: LTEA_HepaRG_XBP1: Life Technologies and Expression Analysis (LTEA) Assay for X-box binding protein 1 (XBP1) using HepaRG (AID 2283540). The following applies: mRNA level, 48 h; actives raise or lower the signal. The procedure, abridged: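 Differentiated human HepaRG cells in serum-free induction medium exposed 48 h in duplicate to eight half-log concentrations up to 100 uM in 0.5% DMSO. XBP1 mRNA measured by Fluidigm TaqMan qRT-PCR, normalized to ACTB, GAPDH, POLR2A; bidirectional fitting against DMSO.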

The nature of assay [15]: LTEA_HepaRG_LDH_cytotoxicity: Cytotoxicity Assessment in the Life Technologies and Expression Analysis (LTEA) Assay (AID 2283563; active means hit-call score of the fitted dose curve at least 0.9, where 1 is the maximum). The gist of the method: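 Differentiated HepaRG cells in serum-free induction medium, exposed 48 h in duplicate to 8 half-log concentrations up to 100 uM in 0.5% DMSO. Cytotoxicity from LDH measured in spent medium, fit relative to DMSO.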
Assay [16] can be described thus: ATG_XTT_Cytotoxicity: Cytotoxicity Assessment in the Attagene TRANS-FACTORIAL HepG2 Assay (AID 2283584; active means hit-call score of the fitted dose curve at least 0.9, where 1 is the maximum). The gist of the method:
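HepG2 cells transiently transfected with GAL4-UAS multiple reporter units, dosed 24 h; cytotoxicity read by XTT as loss of signal versus DMSO baseline.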

Assay [17] can be described thus: TOX21_p53_BLA_p2_viability: Viability Assessment in the Tox21 HCT-116 p53 Agonism Beta-lactamase Assay, Phase 2 (AID 2283591; active means hit-call score of the fitted dose curve at least 0.9, where 1 is the maximum;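 further: compound exposure lasted 16 h at 37 °C; actives lower the ATP signal meaning cytotoxicity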). The procedure, abridged:
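Cytotoxicity readout: CellTiter-Glo ATP luminescence, 30 min at room temperature, after the beta-lactamase read. Cells were HCT116 exposed 16 h at 37C to compounds pin-transferred at 217-fold dilution from DMSO stocks.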

Read-out in assay [18]: succinate dehydrogenase complex iron sulfur subunit B (SDHB), SDHB (gene 6390)
Briefly: LTEA_HepaRG_SDHB: Life Technologies and Expression Analysis (LTEA) Assay for succinate dehydrogenase complex iron sulfur subunit B (SDHB) using HepaRG (AID 2283528). The following applies: mRNA level, 48 h; actives raise or lower the signal. The gist of the method:
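HepaRG cells (~100,000/well, plated 48 h) exposed in duplicate for 48 h in serum-free induction medium to 8-point half-log series from 100 uM in 0.5% DMSO; mRNA by qRT-PCR normalised to ACTB, GAPDH, POLR2A; bidirectional fit versus DMSO.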

Chain of Nuclear factor erythroid 2-related factor 2 (Homo sapiens) (Q16236 whole entry, looked up): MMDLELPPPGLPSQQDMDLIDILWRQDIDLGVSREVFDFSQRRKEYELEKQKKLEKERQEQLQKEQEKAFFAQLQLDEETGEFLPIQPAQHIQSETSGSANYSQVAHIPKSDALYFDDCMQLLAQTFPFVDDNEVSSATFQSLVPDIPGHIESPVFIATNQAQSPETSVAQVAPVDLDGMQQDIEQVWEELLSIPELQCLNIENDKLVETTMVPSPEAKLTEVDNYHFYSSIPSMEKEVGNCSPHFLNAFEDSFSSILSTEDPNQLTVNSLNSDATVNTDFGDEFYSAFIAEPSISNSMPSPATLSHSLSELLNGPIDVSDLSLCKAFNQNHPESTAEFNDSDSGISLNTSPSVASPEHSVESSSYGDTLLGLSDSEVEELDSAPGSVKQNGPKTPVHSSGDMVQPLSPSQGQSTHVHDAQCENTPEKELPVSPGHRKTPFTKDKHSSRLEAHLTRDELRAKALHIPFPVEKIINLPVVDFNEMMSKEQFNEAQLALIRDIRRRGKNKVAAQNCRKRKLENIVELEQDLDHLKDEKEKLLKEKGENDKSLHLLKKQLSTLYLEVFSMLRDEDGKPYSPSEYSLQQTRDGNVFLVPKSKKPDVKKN
Chain of Signal transducer and activator of transcription 3 (Homo sapiens) (P40763 whole entry, looked up): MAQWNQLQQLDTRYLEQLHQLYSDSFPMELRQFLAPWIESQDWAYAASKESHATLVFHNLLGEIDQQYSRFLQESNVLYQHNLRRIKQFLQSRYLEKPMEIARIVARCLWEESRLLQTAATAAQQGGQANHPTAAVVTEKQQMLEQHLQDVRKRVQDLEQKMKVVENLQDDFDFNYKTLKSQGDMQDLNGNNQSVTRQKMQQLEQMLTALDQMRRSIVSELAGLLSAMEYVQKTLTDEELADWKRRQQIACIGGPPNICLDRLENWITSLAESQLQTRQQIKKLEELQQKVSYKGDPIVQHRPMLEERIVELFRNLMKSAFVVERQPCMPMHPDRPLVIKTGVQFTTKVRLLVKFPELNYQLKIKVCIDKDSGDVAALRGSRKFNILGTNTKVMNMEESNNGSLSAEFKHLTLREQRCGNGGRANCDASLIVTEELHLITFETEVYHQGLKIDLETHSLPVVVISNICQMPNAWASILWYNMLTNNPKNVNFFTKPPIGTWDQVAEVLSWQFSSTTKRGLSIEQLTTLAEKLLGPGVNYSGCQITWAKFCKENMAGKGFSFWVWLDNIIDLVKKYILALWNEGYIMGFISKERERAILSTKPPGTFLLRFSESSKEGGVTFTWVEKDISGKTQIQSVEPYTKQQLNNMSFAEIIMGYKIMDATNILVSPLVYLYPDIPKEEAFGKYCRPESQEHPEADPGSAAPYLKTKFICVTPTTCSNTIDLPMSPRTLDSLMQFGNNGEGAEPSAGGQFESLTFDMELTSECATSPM
Chain of Cellular tumor antigen p53 (Homo sapiens) (P04637 whole entry, looked up): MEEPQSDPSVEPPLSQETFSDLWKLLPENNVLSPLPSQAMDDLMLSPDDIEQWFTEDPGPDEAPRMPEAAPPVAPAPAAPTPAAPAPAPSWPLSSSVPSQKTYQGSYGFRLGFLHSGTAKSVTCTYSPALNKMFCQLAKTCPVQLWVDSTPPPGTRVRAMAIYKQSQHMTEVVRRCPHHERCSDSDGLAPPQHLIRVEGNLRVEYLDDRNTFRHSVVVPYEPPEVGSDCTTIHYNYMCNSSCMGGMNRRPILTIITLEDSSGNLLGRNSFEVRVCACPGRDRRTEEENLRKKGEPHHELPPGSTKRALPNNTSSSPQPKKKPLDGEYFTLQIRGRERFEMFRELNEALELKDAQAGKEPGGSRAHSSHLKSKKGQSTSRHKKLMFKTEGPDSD

For `CO[C@@H]1[C@H](OC(=O)NC(=O)CCl)CC[C@]2(CO2)[C@H]1[C@@]1(C)O[C@@H]1CC=C(C)C`, the outcome in [1], in [2], in [3], in assay [4], in assay [5] and in assay [6] was inactive. The outcome in assay [7] is “inactive”; in assay [8], “inactive”; with TIMP1, TIMP1 (gene 7076) it was “inactive”; in [9], “inactive”; in assay [10], “inactive”; in assay [11] it was “inactive”. Moreover, the result in [12], in [13], in assay [14] and in [15] was inactive.

Take `O=[N+]([O-])C(Br)(CO)CO`: the compound was called inactive in [1], in [2], in assay [3], in assay [4], in assay [5] and in assay [6]. Further, the outcome in assay [7] was “inactive”; in assay [8], “inactive”; with TIMP1, TIMP1 (gene 7076) it was “inactive”; in assay [9], “inactive”; in assay [10] it was “inactive”; in assay [12] it was “inactive”. Besides, the outcome in assay [13], in assay [14], in assay [15] and in assay [16] was inactive.

As to `CCC(C)c1ccc(O)cc1` (configuration not stated), the compound was called inactive in assay [1], in [2], in assay [3], in [5], in assay [6] and in [7]. Moreover, the outcome was “inactive” in the assay with TIMP1, TIMP1 (gene 7076); “inactive” in assay [9]; “inactive” in [10]; “inactive” in [11]; “inactive” in [12]; “inactive” in assay [13]. For the same compound, the compound was classed as inactive in assay [14], in [15], in [16] and in assay [17]. Also, the AC50 (in general, the concentration at which the activity in the assay is half-maximal) in assay [4] was 0.361 µM (active).

On to `Nc1ccc(Cc2ccc(N)cc2)cc1`, for which the call in assay [1], in [2], in assay [3], in [18], in [4] and in [5] was inactive. The outcome is “inactive” in assay [6]; “inactive” in [7]; “inactive” in the assay with TIMP1, TIMP1 (gene 7076); “inactive” in assay [9]; “inactive” in [10]; “inactive” in assay [11]. Further, the compound was classed as inactive in assay [13], in [14], in assay [15] and in [17]. Besides, the half-maximal activity concentration (AC50) in assay [12] was 26.2 µM (active).

Regarding `N#CC(Br)(Br)C(N)=O`, the result in [1], in assay [2], in [3], in assay [4], in [5] and in assay [6] was inactive. Also, the outcome in assay [7] is “inactive”; in assay [8] it was “inactive”; in the assay with TIMP1, TIMP1 (gene 7076), “inactive”; in assay [9], “inactive”; in assay [10] it was “inactive”; in assay [11], “inactive”. The result in [12], in assay [13], in [14] and in assay [15] was inactive.

Consider `c1ccc(C2CO2)cc1` (configuration not stated), for which the result in assay [1], in assay [2], in assay [3], in assay [4], in [5] and in [6] was inactive. The call in assay [7], in assay [9], in assay [10], in assay [11], in assay [12] and in [13] was inactive. Moreover, the compound was called inactive in [14], in assay [15] and in [17].
